Only some compounds are listed: those with a hit (about 21% of all), similar ones and a draw of the others.
Pf growth 96h = Primary qHTS for delayed death inhibitors of the malarial parasite plastid, 96 hour incubation. P. falciparum luciferase reporter growth, 96 h. Potency, µM (highest dose often 28.7 µM), inactives show at the top dose activity change, negative = inhibition, actives largely listed as inhibitors. AID 504834, 2011. hit rate 6.9% among 320,000; further: potency means the concentration at half of the fitted maximal effect; on the % scale 0 is the no-effect control and ±100 the full control effect
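Parasite growth measured via integrated firefly luciferase reporter in P. falciparum. Infected erythrocytes at 2% hematocrit, 0.05% parasitemia final were treated 96 hours at 37 C under 5% CO2, and luminescence was read.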
SARS PLpro yeast = qHTS of Yeast-based Assay for SARS-CoV PLP. S. cerevisiae expressing SARS-CoV PLpro, growth rescue. Potency, µM (doses to about 32.9 µM), without a hit: at the highest dose activity, positive = growth rescue, most hits filed as activators. hit rate 0.19% among 330,000. AID 485353, 2010; calls by dose curve; further: potency means the concentration at half of the fitted maximal effect; 0% is about no effect; nearly all actives have a fitted effect of over 55% in size
NS1 inh = qHTS Assay for Inhibitors of Influenza NS1 Protein Function; Potency, µM (doses to about 46.1 µM), for the others: top-dose activity, positive = more growth; hit rate 0.4% among 270,000; AID 2326, 2010; calls by dose curve; further: potency means the concentration at half of the fitted maximal effect; actives are rising curves; nearly all actives have a fitted effect of over 50% in size
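Compounds were scored for reversing the slow growth caused by influenza A NS1 in S. cerevisiae, measured by optical density at 600 nm. Assay medium contained 2% galactose at pH 6.0; NS1-free yeast of the same strain were the positive control.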
Shiga toxin inh = A qHTS for Small Molecule Inhibitors of Shiga Toxin; Vero cells, Shiga toxin protein synthesis inhibition reporter; inhibition, % at 38.7 µM; hit rate 9.2% among 290,000; AID 2315, 2010; in the data active means inhibition mostly above about 28%, no sharp cut-off; inactive means mostly below about 43%; further: 0% is about no effect
Pf growth 48h = Primary qHTS for delayed death inhibitors of the malarial parasite plastid, 48 hour incubation. P. falciparum luciferase growth in erythrocytes, 48 h. Potency, µM (top dose mostly 28.7 µM), inactives show at the top dose activity change, negative = inhibition, most hits filed as inhibitors. hit rate 5.9% among 310,000; further: potency means the concentration at half of the fitted maximal effect; on the % scale 0 is the no-effect control and ±100 the full control effect
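Parasite viability was followed by luminescence of a genomically integrated firefly luciferase. Cultures held 0.1% parasitemia at 2% hematocrit (final), incubated under 5% CO2 at 37 C.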
Cycloheximide cs = Cycloheximide Counterscreen for Small Molecule Inhibitors of Shiga Toxin. cell reporter, cycloheximide protein synthesis inhibition counterscreen. max response, %. hit rate 12% among 300,000; in the data active means max response mostly above about 13%, no sharp cut-off; inactive means mostly below about 14%; further: read at 38.3 µM for the half of the compounds with a filed dose; 0% is about no effect
* = called active by the depositor. Unless noted, the call rests on the fitted dose curve; in most records, active means well fitted inhibition curve with a large enough effect; inconclusive means small, poorly fitted or top-dose-only effect, or another doubt; inactive means no such curve, though single readings can be large or run the other way.

What do the screens show for `Cc1ccc(S(=O)(=O)CCc2nnc(N)s2)cc1`?
Pf growth 96h: inconclusive; SARS PLpro yeast: inconclusive; NS1 inh: -9%; Shiga toxin inh: -6; Pf growth 48h: 37%; Cycloheximide cs: -2

What do the screens show for `Cn1c(SCC(=O)NC(C)(C)C)nc(O)cc1=O`?
Pf growth 96h: 5%; SARS PLpro yeast: 0%; NS1 inh: inconclusive; Shiga toxin inh: -11; Pf growth 48h: -5%; Cycloheximide cs: -3

Results for CCN1C(=O)[C@H]2[C@@H](c3ccc(-c4ccccc4)cc3)N[C@@](Cc3ccccc3)(C(=O)OC)[C@H]2C1=O ?
Pf growth 96h: inconclusive; SARS PLpro yeast: 3%; Pf growth 48h: 10µM*

How did Cc1cc(=O)oc(C)c1C(=O)NCCC(C)C do in these assays?
Pf growth 96h: 4.1µM*; SARS PLpro yeast: 6%; NS1 inh: inconclusive; Shiga toxin inh: -1; Pf growth 48h: 25%; Cycloheximide cs: -2

Results for CCn1cnc2cc(NCc3ccc(Br)cc3)ccc21 ?
Pf growth 96h: 22%; SARS PLpro yeast: -2%; NS1 inh: -10%; Shiga toxin inh: 67*; Pf growth 48h: 36%; Cycloheximide cs: 40*

What do the screens show for `COc1ccc([C@@H]2C[C@H]3CN(c4ccccc4)C(=O)[C@]34CCCN24)c(OC)c1OC`?
Pf growth 96h: 7%; SARS PLpro yeast: 0%; NS1 inh: 7%; Shiga toxin inh: 23; Pf growth 48h: inconclusive; Cycloheximide cs: -2

Results for CCc1nnc(NS(=O)(=O)c2ccc(N/C=C/C(=O)c3ccc(OC)cc3)cc2)s1 ?
Pf growth 96h: inconclusive; SARS PLpro yeast: 1%; NS1 inh: -2%; Shiga toxin inh: 86*; Pf growth 48h: 36%; Cycloheximide cs: 51*

Results for O=C(Nc1ccc2c(c1)OCO2)Nc1ccccn1 ?
Pf growth 96h: 0%; SARS PLpro yeast: 0%; Shiga toxin inh: 99*; Pf growth 48h: inactive; Cycloheximide cs: 55*

Results for COc1ccccc1N1CCN(CC(=O)Nc2ccccc2C(=O)NCCc2ccccc2)CC1 ?
Pf growth 96h: inconclusive; SARS PLpro yeast: 6%; Pf growth 48h: inconclusive

Results for COc1ccc(Cc2nnc(SCC(=O)Nc3ccccc3C#N)o2)cc1 ?
Pf growth 96h: inconclusive; SARS PLpro yeast: 1%; NS1 inh: 11%; Shiga toxin inh: -21; Pf growth 48h: 10%; Cycloheximide cs: 1

What do the screens show for `O=C(N/N=C/c1cc2c(cc1Cl)OCO2)c1ccncc1`?
Pf growth 96h: -10%; SARS PLpro yeast: 7%; NS1 inh: 1%; Shiga toxin inh: 4; Pf growth 48h: 4%; Cycloheximide cs: 2

Results for O=C(COC(=O)C1=Cc2ccccc2OC1)NCc1ccccc1 ?
Pf growth 96h: inconclusive; SARS PLpro yeast: 2%; Pf growth 48h: 0%

What do the screens show for `Cc1cccc(C)c1NC(=O)CSc1nnc(-c2ccoc2C)n1C`?
Pf growth 96h: 9.3µM*; SARS PLpro yeast: 1%; NS1 inh: 3%; Shiga toxin inh: 7; Pf growth 48h: 0%; Cycloheximide cs: -2

What do the screens show for `Cc1ccc(-c2cnn3c(N4CCOCC4)cc(C)nc23)cc1`?
Pf growth 96h: 305%; SARS PLpro yeast: -1%; NS1 inh: -4%; Shiga toxin inh: 108*; Pf growth 48h: 116%; Cycloheximide cs: 68*

What do the screens show for `CCc1cc(C(=O)N2CCCC(CNC(=O)c3ccc(-c4ccccc4)cc3)C2)no1` (stereo not given)?
Pf growth 96h: inconclusive; SARS PLpro yeast: -1%; NS1 inh: -4%; Shiga toxin inh: 15; Pf growth 48h: -8%; Cycloheximide cs: 14*

How did CNC(=O)C(C#N)(Cc1cc(C(C)=O)ccc1OC)Cc1cc(C(C)=O)ccc1OC do in these assays?
Pf growth 96h: -28%; SARS PLpro yeast: 7%; NS1 inh: 3%; Shiga toxin inh: -15; Pf growth 48h: -14%; Cycloheximide cs: 2

How did COc1ccc(NC(=O)/C=C/c2ccco2)cn1 do in these assays?
Pf growth 96h: 181%; SARS PLpro yeast: 3%; NS1 inh: 11%; Shiga toxin inh: 90*; Pf growth 48h: 245%; Cycloheximide cs: 36*

Screens deposited in PubChem BioAssay by National Center for Advancing Translational Sciences (NCATS).
